SMILES strings stand for the structures. The panel holds about 83,000 compounds, 20% with a hit somewhere; the sample as a whole holds those more often.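 Plates (96-well) were seeded with cells, treated with compound at one concentration, and incubated for 48 hours before percent growth was determined.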 Values without a mark were called inactive. Calls of active or inactive are those of the source. The calls were made as follows: active = growth percent below 10; inactive = the rest.

Among the test systems are SR leukemia; RPMI-8226 leukemia; OVCAR-8 ovarian; OVCAR-5 ovarian; OVCAR-4 ovarian; SK-OV-3 ovarian; IGROV1 ovarian; OVCAR-3 ovarian; HS 578T breast; NCI/ADR-RES ovarian; T-47D breast; BT-549 breast; MDA-MB-435 melanoma; SW-620 colon; MCF7 breast; HCT-116 colon; HCC-2998 colon; KM12 colon.
What all share (assay): NCI-60 one-dose screen, 48 h (100 = growth as untreated, 0 = no growth, -100 = all killed)
Common to all, as to conditions: 10 µM unless noted

Regarding `CCN(CC)CCOc1ccc(NC(=O)C(C(C)C)N2C(=O)/C(=C/c3ccc(Br)cc3)SC2=S)cc1` (configuration not stated), the growth was -42% (active) with SR leukemia; 19.5% in the assay on RPMI-8226 leukemia; 25.6% in the assay with OVCAR-8 ovarian; 66.4% in the assay with OVCAR-5 ovarian; 70.5% with OVCAR-4 ovarian; 113% in the assay with SK-OV-3 ovarian. For the same compound, the growth in the assay with IGROV1 ovarian is 82.2%; with OVCAR-3 ovarian it was 94%; in the assay on HS 578T breast it was 84.2%; in the assay with NCI/ADR-RES ovarian, 80%; in the assay on T-47D breast, 93.1%; in the assay with BT-549 breast it was 110%. Further, the growth is 97% in the assay on MDA-MB-435 melanoma; 41.9% with SW-620 colon; 19.3% in the assay on MCF7 breast; -24.8% (active) with HCT-116 colon; 73% in the assay with HCC-2998 colon; 99.4% in the assay on KM12 colon.
With `NC(=S)N1N=C(c2ccccc2)CC1c1cn(-c2ccccc2)nc1-c1ccc(OCc2ccccc2)cc1` (configuration not stated), the growth in the assay on SR leukemia was 109%; in the assay on RPMI-8226 leukemia, 90.9%; with OVCAR-8 ovarian, 96.4%; in the assay with OVCAR-5 ovarian it was 104%; in the assay with OVCAR-4 ovarian, 109%; in the assay with SK-OV-3 ovarian, 112%. The growth with IGROV1 ovarian was 113%; in the assay with OVCAR-3 ovarian, 110%; with HS 578T breast, 96.3%; in the assay with NCI/ADR-RES ovarian it was 112%; with T-47D breast, 95.2%; in the assay with BT-549 breast it was 113%. The growth in the assay on MDA-MB-435 melanoma is 109%; in the assay with SW-620 colon, 106%; in the assay on MCF7 breast, 97.3%; in the assay with HCT-116 colon, 88.5%; in the assay with HCC-2998 colon, 103%; with KM12 colon, 99.5%.
For the compound `COc1cc(C2=NN(C(C)=O)C(c3cc(OC)c(OC)c(OC)c3)C2)ccc1O` (configuration not stated), the growth was 15.6% in the assay with SR leukemia; -27.5% (active) in the assay with RPMI-8226 leukemia; 24.7% in the assay on OVCAR-8 ovarian; 34% in the assay on OVCAR-5 ovarian; 35.3% with OVCAR-4 ovarian; 30.3% in the assay with SK-OV-3 ovarian. In addition, the growth is 2.82% (active) in the assay on IGROV1 ovarian; -51.9% (active) in the assay on OVCAR-3 ovarian; -1.42% (active) in the assay on HS 578T breast; -55.4% (active) in the assay with NCI/ADR-RES ovarian; 45.6% with T-47D breast; 23.1% with BT-549 breast. For the same compound, the growth with MDA-MB-435 melanoma is -76% (active); with SW-620 colon, 12.4%; in the assay with MCF7 breast, 8.15% (active); with HCT-116 colon, 6.96% (active); with HCC-2998 colon, -49.3% (active); in the assay with KM12 colon it was 2.51% (active).
On to `CCCCOc1ccc(/C(C)=N/Nc2cc(C)nc3ccc(Br)cc23)cc1`, for which the growth was -8.75% (active) in the assay on SR leukemia; 57.9% with RPMI-8226 leukemia; 88.4% in the assay with OVCAR-8 ovarian; 113% in the assay with OVCAR-5 ovarian; 101% in the assay with OVCAR-4 ovarian; 89.4% with SK-OV-3 ovarian. Moreover, the growth in the assay with IGROV1 ovarian was 85.7%; in the assay with OVCAR-3 ovarian, 101%; with HS 578T breast it was 96.6%; with NCI/ADR-RES ovarian, 99.2%; in the assay on T-47D breast, 85.5%; in the assay on BT-549 breast, 107%. In addition, the growth was 92.8% in the assay on MDA-MB-435 melanoma; 5.89% (active) in the assay on SW-620 colon; 21.3% in the assay on MCF7 breast; 27.7% in the assay with HCT-116 colon; 45.8% in the assay with HCC-2998 colon; 62.9% in the assay with KM12 colon.
`O=C(CCN1CCCC1)Nc1ccc2c(Nc3ccc(Br)cc3)c3ccccc3nc2c1`: the growth in the assay with SR leukemia is -22.6% (active); with RPMI-8226 leukemia, -34.9% (active); in the assay with OVCAR-8 ovarian it was 5.94% (active); with OVCAR-5 ovarian it was 41.9%; in the assay with OVCAR-4 ovarian, -20.2% (active); in the assay with SK-OV-3 ovarian, 57.5%. Besides, the growth in the assay with IGROV1 ovarian is -21.1% (active); with OVCAR-3 ovarian, -65.1% (active); in the assay with HS 578T breast it was 58.6%; with NCI/ADR-RES ovarian it was 20.3%; in the assay on T-47D breast it was 13.6%; in the assay on BT-549 breast it was 47.9%. In addition, the growth was -88% (active) with MDA-MB-435 melanoma; -64.8% (active) in the assay with SW-620 colon; -66.8% (active) in the assay on MCF7 breast; -57.6% (active) in the assay on HCT-116 colon; -73.4% (active) in the assay on HCC-2998 colon; -59.2% (active) in the assay on KM12 colon.
`Nc1c(S(=O)(=O)O)cc2c3c(cccc13)C(=O)OC2=O`: the growth was 114% in the assay with SR leukemia; 106% in the assay on RPMI-8226 leukemia; 97.6% with OVCAR-8 ovarian; 118% in the assay on OVCAR-5 ovarian; 94% in the assay with OVCAR-4 ovarian; 110% in the assay with SK-OV-3 ovarian. The growth in the assay with IGROV1 ovarian is 63.7%; in the assay on OVCAR-3 ovarian it was 95%; with HS 578T breast it was 99.2%; with NCI/ADR-RES ovarian, 93.8%; in the assay with T-47D breast it was 96%; with BT-549 breast, 104%. The growth is 102% with MDA-MB-435 melanoma; 99.8% in the assay with SW-620 colon; 94.8% in the assay on MCF7 breast; 98.6% with HCT-116 colon; 102% in the assay on HCC-2998 colon; 92.5% in the assay with KM12 colon.
`CC(C)(C)c1ccc(NS(=O)(=O)c2ccc3nc(NC(=O)c4cnccn4)[nH]c3c2)cc1`: the growth in the assay with SR leukemia was 4.26% (active); in the assay with RPMI-8226 leukemia, 24.3%; with OVCAR-8 ovarian, 45.6%; in the assay on OVCAR-5 ovarian, 57%; with OVCAR-4 ovarian, 37%; in the assay with SK-OV-3 ovarian, 53.5%. The growth is 37.4% in the assay with IGROV1 ovarian; -12.3% (active) in the assay on OVCAR-3 ovarian; -1.91% (active) in the assay on HS 578T breast; 30.6% in the assay on NCI/ADR-RES ovarian; 25.6% in the assay on T-47D breast; 26.6% with BT-549 breast. Also, the growth was -41% (active) in the assay with MDA-MB-435 melanoma; 18.1% in the assay with SW-620 colon; 18% in the assay on MCF7 breast; 25.4% in the assay with HCT-116 colon; 70.2% in the assay with HCC-2998 colon; 16.6% in the assay with KM12 colon.
Turning to `CN(C)CCn1c2ccc(Br)cc2c2nc3ccccc3nc21`, the growth in the assay on SR leukemia was 11.2%; in the assay with RPMI-8226 leukemia, 9.2% (active); in the assay with OVCAR-8 ovarian it was 32.9%; in the assay on OVCAR-5 ovarian it was 46.4%; in the assay with OVCAR-4 ovarian, 44%; in the assay with SK-OV-3 ovarian, 50.8%. For the same compound, the growth in the assay with IGROV1 ovarian was 18%; in the assay on OVCAR-3 ovarian, 39.9%; in the assay with HS 578T breast, 77.8%; in the assay on NCI/ADR-RES ovarian, 31.8%; in the assay with T-47D breast, 38.4%; in the assay with BT-549 breast it was 84.4%. Moreover, the growth with MDA-MB-435 melanoma is 41.8%; with SW-620 colon it was 17.5%; in the assay on MCF7 breast it was 19.7%; with HCT-116 colon it was 18.2%; in the assay with HCC-2998 colon it was 47.3%; in the assay with KM12 colon, 35%.
With `O=C(CCN1CCCC1)Nc1ccc2c(NCc3ccccc3)c3ccccc3nc2c1`, the growth is -14.8% (active) with SR leukemia; -35.3% (active) with RPMI-8226 leukemia; 4.52% (active) in the assay on OVCAR-8 ovarian; 14.8% in the assay on OVCAR-5 ovarian; -13.8% (active) with OVCAR-4 ovarian; -10.9% (active) in the assay with SK-OV-3 ovarian. For the same compound, the growth in the assay on IGROV1 ovarian is 3.89% (active); with OVCAR-3 ovarian, -33.4% (active); in the assay on HS 578T breast, -10.7% (active); in the assay with NCI/ADR-RES ovarian, 72.5%; in the assay with T-47D breast, -5.83% (active); with BT-549 breast it was 16.8%. In addition, the growth is -5.11% (active) with MDA-MB-435 melanoma; -20.4% (active) with SW-620 colon; -5.67% (active) with MCF7 breast; -15.5% (active) in the assay with HCT-116 colon; -37.4% (active) in the assay on HCC-2998 colon; -2.03% (active) in the assay on KM12 colon.

Source of the values: PubChem BioAssay (NCI).
